Rows were chosen to be rich in hits. Some 6.2% of all compounds tested hit in one or more screens of this group.
HT1080NT lethal = kills 2HG-producing HT-1080-NT fibrosarcoma cells; HT-1080-NT fibrosarcoma viability, CellTiter-Glo ATP luminescence, 48 h; Potency, µM (series often up to 46.1 µM), inactives show at the highest dose activity, negative = less viability, most hits filed as cytotoxic; 360,000 compounds, 1.6% hits;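 also: NT is the 2HG producing partner of a matched IDH1 knockdown line; 0% = DMSO-treated cells and -100% = media-only wells without cells; nearly all actives have a fitted effect of over 55% in size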
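HT-1080-NT; 750 cells/well; 5% FBS RPMI; 48 h compound, 37 degrees C; CellTiter-Glo luminescence; curve fitting and curve-class assignment.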
ATXN2 expr inh = inhibitors of ATXN2 expression. HEK-293 ATXN2-luciferase reporter, luminescence, 24 h. Potency, µM (highest dose often 57 µM), for the others: at the highest dose activity change, negative = inhibition, most hits filed as inhibitors. 360,000 compounds, 0.72% hits. AID 1745845; also: % is scaled to controls: 0 for no effect and ±100 for the full control effect; nearly all actives have a fitted effect of over 55% in size
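ATXN2-luciferase reporter cells (luciferase flanked by upstream and downstream ATXN2 gene portions) were treated 24 h at 37 °C with compounds at up to 57 uM. SteadyGlo luminescence gave expression; GF-AFC fluorescence gave viability.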
KB-3-1 cytotox = KB-3-1 parental cell cytotoxicity | KB-3-1 viability, CellTiter-Glo ATP luminescence, 72 h | Potency, µM (titrated, usually from 46.1 µM), actives largely listed as cytotoxic | 400,000 compounds, 1.4% hits | AID 1347075; also: % is scaled to controls: 0 for no effect and ±100 for the full control effect; nearly all actives have a fitted effect of over 60% in size
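KB-3-1 cells, DMEM (no phenol red) + 10% FBS; compound by pin transfer, 72 h, 37 °C. Readout: CellTiter-Glo luminescence after 10 min. Data normalized, curve-fitted.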
HT1080 IDH1KD tx = toxicity to HT-1080 IDH1 knockdown cells (counter line) | 360,000 compounds, 2% hits | Potency, µM (doses to about 46.1 µM), without a hit: top-dose activity, negative = toxicity, hits mostly cytotoxic | HT-1080 IDH1 knockdown viability, ATP luminescence, 48 h;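 also: 0% = DMSO wells and -100% = cell-free medium wells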
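% activity derives from luminescence (CellTiter-Glo), normalised to DMSO and no-cell wells. HT-1080-IDH1KD cells, 750/well, had 48 h compound exposure at 37 °C.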
ATXN viability = cell viability loss in ATXN counter-screen; S2 cells (HEK-293 line with an ATXN2-luciferase reporter) viability, CellTiter-Fluor protease fluorescence, 24 h; Potency, µM (titrated, usually from 56.7 µM), usual class: cytotoxic; 400,000 compounds, 0.49% hits; also: nearly all actives have a fitted effect of over 40% in size
KB-V1 cytotox = KB-V1 MDR subline cytotoxicity. KB-V1 MDR cells viability, CellTiter-Glo, 72 h. Potency, µM (highest dose often 46.1 µM), most hits filed as cytotoxic. 400,000 compounds, 3.4% hits; also: % is scaled to controls: 0 for no effect and ±100 for the full control effect; nearly all actives have a fitted effect of over 60% in size
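Drug-selected KB-V1 cells, grown in DMEM lacking phenol red with 10% FBS, receive compound titrations; after three days at 37 degrees C, surviving cell ATP is quantified by CellTiter-Glo luminescence and responses normalized and curve-fitted.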
* marks the source's active call; other numbers are inactive results; i = inactive; ? = inconclusive; . = not tested or not shown; [ ] = dose if it differs, or a comment. Calls follow the shape of the dose curve; as a rule, active = well fitted curve in the direction sought with a large enough effect; inconclusive = small, poorly fitted or top-dose-only effect, or another doubt; inactive = no such curve, though single readings can be large; an effect the other way counts as inactive or inconclusive. Potency is read from the fitted curve at half-maximal effect.

SMILES	HT1080NT lethal	ATXN2 expr inh	KB-3-1 cytotox	HT1080 IDH1KD tx	ATXN viability	KB-V1 cytotox
Cc1cccc(N(Cc2ccccc2)C(=O)c2ccc(F)c(S(=O)(=O)N3CCOCC3)c2)c1	6.4%	-6.2%	i	2.0%	?	i
O=C1C=C(Nc2ccc(O)cc2)C(=O)c2ccccc21	25.9µM*	-24.6%	?	20.6µM*	?	?
CC(=O)Nc1cccc(-c2ccnc3c2CC(C)(C(=O)Nc2cccc(C(C)=O)c2)O3)c1 (centres undefined)	-9.6%	-15.7%	?	14.6µM*	?	i
COC(=O)[C@H]1C[C@H](OC(=O)NC2CC2)[C@@]2(O)CN(S(=O)(=O)c3ccc(C)cc3)CC2[C@H]1C(=O)OC (some centres undefined)	-12.6%	?	?	-22.9%	i	i
COc1ccccc1S(=O)(=O)Cc1ccc(C(=O)N2CCN(c3ccccc3)CC2)o1	-0.4%	-23.1%	?	-11.0%	i	?
Fc1ccc(CSc2ccc(-c3ccc4c(c3)OCO4)nn2)cc1	-9.8%	-19.5%	?	?	?	?
COC(=O)c1cccc(S(=O)(=O)N(Cc2ccco2)Cc2cc3cc(OC)ccc3[nH]c2=O)c1	-27.6%	-0.3%	i	-27.7%	i	16.4µM*
Cc1ccc(-n2nnnc2SCC(=O)c2cc(C)n(-c3cc(C)on3)c2C)cc1	-17.9%	4.5%	i	-15.5%[9.24 µM]	i	i
Fc1cc2[nH]c(=S)[nH]c2cc1Cl	-0.7%	2.7%	8.2µM*	1.5%	i	3.66µM*
O=C(Nc1ccccc1N1CCOCC1)c1ccc([N+](=O)[O-])o1	-3.3%	-25.8%	i	0.8%	?	?
CN(C)c1nc2cc3c(cc2cc1CN(CC1CCCO1)C(=O)c1cccc(F)c1)OCO3 (centres undefined)	.	.	.	.	i	.
O=C(O)C1CCN(C(=O)CSc2nc3ccccc3s2)CC1	8.6%	8.3%	i	-1.9%	i	i
COCCNC(=S)N1CCN(c2nc(-c3ccccc3)cs2)CC1	?	-36.9%	i	-5.7%	i	i
COc1ccc2cnnc(SCC(=O)Nc3ccc(C(C)=O)cc3)c2c1OC	1.1%	-0.6%	i	-0.4%	?	5.17µM*
CC(=O)Nc1ccccc1	15.0%	-10.5%	i	16.5%	i	i
Oc1ccc(N=Nc2ccc3c(c2)OCCO3)c2cccnc12	?	?	?	1.3µM*	10µM*	?
O=C1/C(=C/c2ccncc2)CCc2ccccc21	-8.7%	.	i	?	i	14.6µM*
CCOC(=O)c1noc2ncnc(Nc3ccc(C)c(F)c3)c12	.	2.1%	i	.	i	i
O=C(COC(=O)c1cccc(-n2cnnn2)c1)c1ccc(F)c(F)c1	4.8%	.	i	7.1%	i	i
COC(=O)[C@@]12C[C@@H](CC(=O)N3CCOCC3)C(=O)N(Cc3ccccc3)C1=CCC(C)(C)C2	3.9%	.	i	5.7%	.	?

Screening data: PubChem, National Center for Advancing Translational Sciences (NCATS)
